Tb PYK inh: T. brucei pyruvate kinase inhibition. Potency, µM (highest dose often 76.8 µM), for the others: at the highest dose activity, negative = inhibition, usual class: inhibitors. TbPYK enzyme, Kinase-Glo Plus ATP luminescence, 45 min. Q57TT1. hit rate 0.12% among 410,000; further: potency means the concentration at half of the fitted maximal effect; on the % scale 0 is the no-effect control and ±100 the full control effect; nearly all actives have a fitted effect of over 50% in size
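TbPYK + substrate in 50 mM TEA pH 7.2, 100 mM KCl, 10 mM MgCl2, 0.05% BSA, 0.01% Tween-20; cpd pinned; ADP 130 uM final; 45 min RT; Kinase-Glo Plus 10 min; luminescence endpoint.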
Cycloheximide cs: counter-screen hit for Shiga toxin inhibitors, cycloheximide | cell reporter, cycloheximide protein synthesis inhibition counterscreen | max response, % | hit rate 12% among 300,000 | AID 2314; in the data active means max response mostly above about 13%, no sharp cut-off; inactive means mostly below about 14%; further: read at 38.3 µM for the half of the compounds with a filed dose; 0% is about no effect
LmPK inhibitor: inhibitors of Leishmania mexicana pyruvate kinase; hit rate 0.37% among 290,000; Q27686; purified LmPK, Kinase-Glo ATP luminescence, 1 h; Potency, µM (doses to about 57.5 µM), without a hit: at the highest dose activity change, negative = inhibition, actives largely listed as inhibitors; further: potency means the concentration at half of the fitted maximal effect; on the % scale 0 is the no-effect control and ±100 the full control effect
Target sequence (Q27686 whole entry, looked up): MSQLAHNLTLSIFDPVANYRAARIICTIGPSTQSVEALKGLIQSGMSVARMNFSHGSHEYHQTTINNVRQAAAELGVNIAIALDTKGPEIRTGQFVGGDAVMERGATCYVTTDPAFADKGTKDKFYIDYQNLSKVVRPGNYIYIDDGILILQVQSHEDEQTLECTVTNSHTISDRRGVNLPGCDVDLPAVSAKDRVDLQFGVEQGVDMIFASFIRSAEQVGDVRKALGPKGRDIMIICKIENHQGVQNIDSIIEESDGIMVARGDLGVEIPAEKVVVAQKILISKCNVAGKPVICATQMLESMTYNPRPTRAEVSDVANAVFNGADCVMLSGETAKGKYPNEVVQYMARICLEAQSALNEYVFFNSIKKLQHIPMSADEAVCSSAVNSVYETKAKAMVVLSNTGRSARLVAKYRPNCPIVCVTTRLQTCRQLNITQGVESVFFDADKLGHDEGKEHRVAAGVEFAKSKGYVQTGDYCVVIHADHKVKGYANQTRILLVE
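Pyruvate kinase activity monitored as ATP production (luciferase luminescence). Conditions: 0.1 nM enzyme, 0.5 mM PEP, 0.1 mM ADP, 1 h, RT; normalized against uninhibited and no-enzyme wells.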
Giardia FBPA inh: blocks Giardia fructose-bisphosphate aldolase activity. A8B2U2. purified Giardia FBPA. Potency, µM (series often up to 59.6 µM), inactives show at the top dose activity, negative = inhibition, actives largely listed as inhibitors. hit rate 0.71% among 290,000. AID 2451; further: potency means the concentration at half of the fitted maximal effect; on the % scale 0 is the no-effect control and ±100 the full control effect; nearly all actives have a fitted effect of over 55% in size
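40 nM FBPA preincubated 10 min at RT with compound (up to 57.5 uM final), then substrate plus GAPDH/TPI/NAD/arsenate coupling and diaphorase/resazurin added. Fluorescence read after 20 min at RT, 525/598 nm.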
Shiga inhibitor: blocks Shiga toxin action in Vero cells. Vero cells, Shiga toxin protein synthesis inhibition reporter. inhibition, % at 38.7 µM. hit rate 9.2% among 290,000. AID 2315; in the data active means inhibition mostly above about 28%, no sharp cut-off; inactive means mostly below about 43%; further: 0% is about no effect
Sm TGR block: blocks Schistosoma mansoni thioredoxin glutathione reductase; Q962Y6; purified TGR, DTNB reduction, TNB absorbance 405 nm; Potency, µM (titrated, usually from 114 µM), inactives show top-dose activity change, negative = inhibition, usual class: inhibitors; hit rate 3% among 360,000; further: potency means the concentration at half of the fitted maximal effect; on the % scale 0 is the no-effect control and ±100 the full control effect; nearly all actives have a fitted effect of over 60% in size
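Kinetic colorimetric format: TGR-catalysed, NADPH-driven DTNB reduction monitored via TNB absorbance. Enzyme dispensed at 20 nM; compound exposure 15 min at room temperature before reaction start.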
Starred values were filed as active, the others as inactive; ? = inconclusive; nt = no result given; [ ] = remark or other dose. Only a selection was taken, and hits are over-represented in it overall. Unless noted, the call rests on the fitted dose curve; in most records, active means well fitted curve in the direction sought with a large enough effect; inconclusive means small, poorly fitted or top-dose-only effect, or another doubt; inactive means no such curve, though single readings can be large; an effect the other way counts as inactive or inconclusive.

SMILES | Tb PYK inh | Cycloheximide cs | LmPK inhibitor | Giardia FBPA inh | Shiga inhibitor | Sm TGR block
c1ccc2nc(-c3ccc(N4CCOCC4)cc3)ccc2c1 | -25% | 33* | ? | -25% | 67* | -4%
CC(C)Oc1ccccc1/C=N/NC(=O)C1CC1 | 4% | nt | nt | nt | nt | nt
O=C(Cc1ccccc1)NCC(=O)N1CCCCCC1 | 1% | 19* | -3% | 0% | 23 | 4%
COc1cccc(C=Nc2cc(C)on2)c1O | -3% | -2 | 16µM* | 0% | -8 | -8%
O=C(COC(=O)C12CC3CC(CC(C3)C1)C2)Nc1ccccc1F | -1% | 19* | -1% | 0% | 13 | -26%
Brc1ccc(OCc2cn3ccccc3n2)cc1 | 5% | 36* | ? | 0% | 73* | -3%
O=C(CCc1ccccc1)Nc1ccccc1[N+](=O)[O-] | 0% | 26* | -13% | 0% | 54* | -5%
O=C(CNC(=O)c1ccccc1F)OCc1nc2ccccc2s1 | 0% | 25 | -2% | 2% | 67* | 2%
Cc1ccc(S(=O)(=O)NCCC(=O)N2CCC(C)CC2)cc1 | -1% | nt | nt | nt | nt | 3%
COC(=O)c1cccc(NS(=O)(=O)c2cccs2)c1C | 3% | 13 | 6% | 1% | 37 | 3%
COc1ccc(-c2nnc(NC(=O)Cc3ccccc3)s2)c(OC)c1 | 6% | -2 | 2% | 7% | 12 | 7%
Cc1ccc(-n2c(CCC(=O)O)ccc2-c2cccs2)cc1C | ? | 7.9* | -1% | 27% | 39 | 10µM*
Cc1ccc(CNC(=O)CCc2nnc(Cc3ccc(-c4ccccc4)cc3)o2)o1 | -8% | 7 | -4% | -5% | 1 | 25µM*
O=C1C(=O)N(C2CCN(C(=O)c3ccc(F)cc3)CC2)CCN1Cc1ccc(F)cc1 | -4% | nt | nt | nt | nt | -2%
Cc1ccc(CS(=O)Cc2ccc(C(=O)NC3CCCCCC3)o2)cc1 (centres undefined) | -8% | 5 | 5% | nt | 30 | ?
O=C1/C(=C\c2ccc(-c3ccccc3[N+](=O)[O-])o2)C(c2ccccc2)=NN1c1ccccc1 | -3% | 2 | -11% | -3% | 0 | 3%
COc1ccc(NC(=O)NC2CCCCCCC2)c(OC)c1 | 3% | 30* | -1% | nt | 45* | 0%
CCOc1ccccc1N(CC)C(=O)Cn1ncc2c1-c1ccccc1OC2 | 0% | nt | nt | nt | nt | 4%
CN1CCN(CCOc2ccc(-c3ccccc3)cc2)CC1 | -6% | 46* | -4% | -29% | 86* | -13%
N[C@](CC1c2ccccc2Oc2ccccc21)(C(=O)O)[C@@H]1C[C@@H]1C(=O)O | nt | nt | nt | -7% | nt | nt
CCCCOC(=O)c1ccc(Nc2nc3ccc(C)cc3n3cnnc23)cc1 | -8% | nt | nt | nt | nt | 1%
O=C(Nc1ccccc1N(C(=O)c1ccco1)S(=O)(=O)c1cccs1)c1ccco1 | 2% | -1 | 5% | 2% | -4 | 45µM*
O=C(C=Cc1cccc(Cl)c1)c1ccccc1 | -1% | nt | nt | nt | nt | nt
O=S(=O)(NCCc1c[nH]c2ccccc12)c1ccc(F)cc1 | -9% | nt | nt | nt | nt | nt
CCc1ccccc1Nc1ccc(C(=O)O)cc1N | -3% | 37* | -15% | 1% | 69* | -26%
SMILES | Tb PYK inh | Cycloheximide cs | LmPK inhibitor | Giardia FBPA inh | Shiga inhibitor | Sm TGR block
COc1ccc(NC(=O)c2c(C)oc3ccc(O)c(CN4CCCCCC4)c23)cc1Cl | 0% | nt | nt | nt | nt | -9%
CCCn1c(-c2ccc(F)cc2)nc2c(NCCN3CCSCC3)nc(C)nc21 | nt | nt | nt | 1% | nt | nt
Cc1ccc2cccc(OCC(=O)c3cc(C)n(Cc4ccco4)c3C)c2n1 | nt | 25* | -14% | -27% | 101 | ?
N=c1scc(-c2ccccc2)n1/N=C/c1ccco1 | -13% | 46* | -6% | -16% | 72* | 1%
CC1(C(=O)Nc2ccc3nc[nH]c3c2)CCN1C(=O)C/C=C/c1ccccc1 (centres undefined) | 6% | nt | nt | nt | nt | nt
Cc1oc2ccc(OCc3ccc(Cl)cc3)cc2c1C(=O)O | 2% | 27* | 4% | -22% | 87* | 11%
CN(Cc1ccccc1)C(=O)c1ccc2c(c1)N(Cc1ccccc1Cl)C(=O)c1ccccc1S2 | -2% | nt | nt | nt | nt | 7%

Screening data (PubChem BioAssay)
